Results on 40 compounds are retold here after ChEMBL document CHEMBL3433997, “St. Jude Leishmania screening dataset” (2016).

Each structure is given as a SMILES string.

The target in the first assay is Solute carrier family 2, facilitated glucose transporter member 1 (Homo sapiens) (UniProt P11166). Nature of the assay: ST_JUDE_LEISH: Cytotoxicity at 2uM final concentration against transgenic Leishmania Mexicana promastigotes LmGLUT1 that are glucose transport deficient and complemented with the human glucose transporter GLUT1. Activity is measured by DNA content using SYBR green in vitro. Type of assay: functional.
Sequence of Solute carrier family 2, facilitated glucose transporter member 1 (Homo sapiens) (P11166 whole entry): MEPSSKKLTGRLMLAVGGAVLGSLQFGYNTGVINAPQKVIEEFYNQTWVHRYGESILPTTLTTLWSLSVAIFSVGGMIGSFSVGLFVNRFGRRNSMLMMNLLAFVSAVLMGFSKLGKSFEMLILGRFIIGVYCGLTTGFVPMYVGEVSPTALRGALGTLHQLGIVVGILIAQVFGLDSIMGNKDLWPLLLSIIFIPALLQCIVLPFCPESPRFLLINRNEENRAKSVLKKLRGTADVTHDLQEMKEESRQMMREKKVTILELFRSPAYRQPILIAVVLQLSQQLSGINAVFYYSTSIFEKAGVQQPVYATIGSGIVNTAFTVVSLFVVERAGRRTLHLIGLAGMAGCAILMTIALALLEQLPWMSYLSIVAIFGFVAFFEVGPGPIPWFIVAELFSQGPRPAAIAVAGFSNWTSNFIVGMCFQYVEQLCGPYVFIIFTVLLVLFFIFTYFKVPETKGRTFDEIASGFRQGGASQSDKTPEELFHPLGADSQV
Turning to `COc1ccc2ncc(C#N)c(CCN3CCC(NCc4ccc5c(c4)NC(=O)CO5)CC3)c2c1`, the inhibition – broadly, the drop in the measured response relative to a control, in per cent – stood at 12.7%.

Turning to `Cc1nc2c(c(C)nn2C(C)(C)C)c(C)c1CCC(=O)Nc1ccc(CN2CCCC2)cc1`, the inhibition is 9.93%.

`CCc1c(CCNCCCCCCNC(C)(C)Cc2ccc3c(c2CC)OCO3)ccc(OC)c1OC`: the inhibition is 10%.

As for `O=C(c1ccc(-c2ccc(-c3nc4cc(C(F)(F)F)ccc4[nH]3)s2)cc1)N1CCCCC1CN1CCC(O)C1` (centres undefined), the inhibition stood at 7.23%.

Regarding `O=C(Cc1cccs1)NC(CCCN1CCC(Oc2cccc(Cl)c2)CC1)c1ccc(Cl)c(Cl)c1` (centres undefined), the inhibition stood at 1.97%.

Consider `O=C(C=Cc1ccc(Cl)c(Cl)c1)NCCCCCN1CCC(c2n[nH]c3ccccc23)CC1`, for which the inhibition worked out at 1.5%.

For the compound `COc1c(C2CCN(CCCCNC(=O)c3ccc(-c4ccc(Cl)cc4)cc3)CC2)ccc2c1C(C)(C)CCC2(C)C`, the inhibition was -1.1%.

With `Cc1nc(C(C)Nc2nncc(-c3ccc(Cl)cc3)n2)cs1` (centres undefined), the inhibition was found to be 1.13%.

With `Cc1cc(N[C@@H](CC(C)C)C(=O)NCc2cccs2)nc(NCCc2ccc(F)cc2)n1`, the inhibition worked out at 0.98%.

For the compound `CC(Cc1ccc(CN2CCN(Cc3ccccc3)CC2)cc1)NCC(O)c1cccc(C(F)(F)F)c1` (centres undefined), the inhibition came out at 5.03%.

As for `CCOC(=O)c1ccc(Nc2cc(Nc3ccc(C(=O)OCC)cc3)nc(C)n2)cc1`, the inhibition was 7.7%.

As for `Cc1cccc(CN2CCCN(Cc3ccc(C(=O)Nc4ccc(C(C)(C)C)cc4)cc3)CC2)c1`, the inhibition was determined as 1.47%.

Take `CCCCNC(=N)Nc1ccc(OCCCOc2ccc(NC(=N)NCCCC)cc2)cc1`: the inhibition is -1.92%.

`[O-][S+]1c2ccccc2Sc2ccccc21`: the inhibition came out at 2.27%.

As to `CC(=O)Nc1nc(C(=O)Nc2cccc(-c3ccc(-c4nc5cccc(C)c5[nH]4)cc3)c2)cs1`, the inhibition was determined as 8.06%.

Turning to `CS(=O)(=O)NCCCNCc1cccc(-c2cccc(-c3nc4cc(C(F)(F)F)ccc4[nH]3)c2)c1`, the inhibition was -0.01%.

Consider `CCOc1ccc(C(=O)Nc2cc(Br)c3c(c2)CNCC3)cc1Cl`, for which the inhibition worked out at 1.83%.

As to `COc1ccc(C=Cc2cc(=N)c3ccccc3[nH]2)cc1`, the inhibition was 3.18%.

With `CCc1nc(N)nc(N)c1-c1ccc(F)cc1`, the inhibition worked out at 6.27%.

In the case of `O=c1cc(NCCCNC(c2ccccc2)c2ccc(Cl)c(Cl)c2)[nH]c2ccccc12` (centres undefined), the inhibition is -1.95%.

For the compound `COCC(=O)Nc1nc2ccccc2[nH]1`, the inhibition was 2.56%.

As to `O=C(COc1ccccc1Cc1ccccc1)Nc1cc(Cl)ccc1-n1cncn1`, the inhibition was 4.5%.

Regarding `CCOc1cc(NCCSCc2nc[nH]c2C)nc2ccccc12`, the inhibition is -1.28%.

`CCOc1ccc2c(=NN=Cc3ccccc3F)cc(C)[nH]c2c1`: the inhibition came out at 1.77%.

In a further assay the target is Hexose transporter 1 (Plasmodium falciparum) (UniProt O97467). Description: ST_JUDE_LEISH: Cytotoxicity at 2uM final concentration against transgenic Leishmania Mexicana promastigotes LmPfHT that are glucose transport deficient and complemented with the Plasmodium falciparum hexose transporter. Activity is measured by DNA content using SYBR green in vitro. Format: functional.
In the case of `CCCCn1c(Sc2ccc(C#N)c([N+](=O)[O-])c2)nnc1-c1ccc(OC)cc1`, the inhibition turned out to be 2.64%.

With `Cc1cc(-c2ccc(NC(=O)N3CCc4cc(Cl)c(N5CCN(C)CC5)cc43)cc2)ccc1C#N`, the inhibition amounted to 77.2%.

For the compound `C=C1N(C)c2cc([N+](=O)[O-])c(N)cc2C1(C)C`, the inhibition is -0.1%.

For the compound `CCOc1cc(C=Cc2nc(O)c3ccccc3n2)cc(Cl)c1O`, the inhibition came out at 4.12%.

With `COc1ccc2ncc(Cl)c(CCN3CCC(NCc4ccc5c(n4)NC(=O)CS5)CC3)c2c1`, the inhibition was found to be 11%.

On to `COc1ccc(C2CC(c3cccs3)=NN2C(=O)CNc2cccc(C#N)c2)cc1OC` (centres undefined), for which the inhibition is 14.4%.

For the compound `NCc1cccc(-c2ccccc2CNC2CCN(Cc3ccccc3)CC2)c1`, the inhibition came out at 5.52%.

As to `c1cc(Nc2nccc(-c3cnn4ncccc34)n2)cc(-c2cnco2)c1`, the inhibition came to 45.8%.

With `Cc1ccccc1OCCCN1CCN(CC(c2ccc(F)cc2)N2CCN(C(C)C)CC2)CC1` (centres undefined), the inhibition is 12.5%.

As for `CCc1ccccc1OCCCON1C(=N)N=C(N)NC1(C)C`, the inhibition turned out to be 37.9%.

Regarding `O=C(Cc1cccs1)NCC(c1ccccc1Cl)c1c[nH]c2ccccc12` (centres undefined), the inhibition amounted to 0.74%.

In the case of `COc1cc(NC(=O)/C=C/c2cc(F)cc(F)c2F)cc(OCCN2CCN(CCN3CCOCC3)CC2)c1`, the inhibition came out at 1.58%.

On to `NCCCN(Cc1ccc(Cl)c(Cl)c1)C(=O)Nc1ccc(Cl)c(Cl)c1`, for which the inhibition came to 9.33%.

Consider `O=C(c1ccc(Cl)cc1)N1CCCC(C(=O)N(Cc2nnc(-c3ccccc3Cl)o2)C2CC2)C1` (centres undefined), for which the inhibition came out at 1.56%.

In the case of `COc1ccc(S(=O)(=O)N(CCCN2CCN(C)CC2)Cc2csc(-c3ccc(CNCc4ccccc4)cc3)n2)cc1`, the inhibition came out at 2.47%.

With `CCOc1ccc(C2CCN(CCCCNC(=O)c3ccc(NC(=O)c4ccc(Cl)cc4)cc3)CC2)c(CC)c1`, the inhibition is -0.09%.

For the compound `COc1ccc2ncc(C#N)c(CCN3CCC(NCc4ccc5c(c4)NC(=O)CO5)CC3)c2c1`, the inhibition is 9.55%.

Regarding `Cc1nc2c(c(C)nn2C(C)(C)C)c(C)c1CCC(=O)Nc1ccc(CN2CCCC2)cc1`, the inhibition amounted to 6.16%.

On to `CCc1c(CCNCCCCCCNC(C)(C)Cc2ccc3c(c2CC)OCO3)ccc(OC)c1OC`, for which the inhibition was 10.7%.

Take `O=C(c1ccc(-c2ccc(-c3nc4cc(C(F)(F)F)ccc4[nH]3)s2)cc1)N1CCCCC1CN1CCC(O)C1` (centres undefined): the inhibition worked out at 5.1%.

Regarding `O=C(Cc1cccs1)NC(CCCN1CCC(Oc2cccc(Cl)c2)CC1)c1ccc(Cl)c(Cl)c1` (centres undefined), the inhibition was -1.59%.

On to `O=C(C=Cc1ccc(Cl)c(Cl)c1)NCCCCCN1CCC(c2n[nH]c3ccccc23)CC1`, for which the inhibition was found to be 2.15%.

On to `COc1c(C2CCN(CCCCNC(=O)c3ccc(-c4ccc(Cl)cc4)cc3)CC2)ccc2c1C(C)(C)CCC2(C)C`, for which the inhibition was -1.15%.

In the case of `Cc1nc(C(C)Nc2nncc(-c3ccc(Cl)cc3)n2)cs1` (centres undefined), the inhibition is 0.17%.

On to `Cc1cc(N[C@@H](CC(C)C)C(=O)NCc2cccs2)nc(NCCc2ccc(F)cc2)n1`, for which the inhibition is -0.43%.

Regarding `CC(Cc1ccc(CN2CCN(Cc3ccccc3)CC2)cc1)NCC(O)c1cccc(C(F)(F)F)c1` (centres undefined), the inhibition was found to be 4.18%.

With `CCOC(=O)c1ccc(Nc2cc(Nc3ccc(C(=O)OCC)cc3)nc(C)n2)cc1`, the inhibition was 35.2%.

`Cc1cccc(CN2CCCN(Cc3ccc(C(=O)Nc4ccc(C(C)(C)C)cc4)cc3)CC2)c1`: the inhibition was found to be 1.6%.

Take `CCCCNC(=N)Nc1ccc(OCCCOc2ccc(NC(=N)NCCCC)cc2)cc1`: the inhibition was -1.63%.

Regarding `[O-][S+]1c2ccccc2Sc2ccccc21`, the inhibition came out at 3.44%.

For `CC(=O)Nc1nc(C(=O)Nc2cccc(-c3ccc(-c4nc5cccc(C)c5[nH]4)cc3)c2)cs1`, the inhibition turned out to be 7.51%.

On to `CS(=O)(=O)NCCCNCc1cccc(-c2cccc(-c3nc4cc(C(F)(F)F)ccc4[nH]3)c2)c1`, for which the inhibition was -4.31%.

Regarding `CCOc1ccc(C(=O)Nc2cc(Br)c3c(c2)CNCC3)cc1Cl`, the inhibition is 2.23%.

As for `COc1ccc(C=Cc2cc(=N)c3ccccc3[nH]2)cc1`, the inhibition is 2.77%.

For `CCc1nc(N)nc(N)c1-c1ccc(F)cc1`, the inhibition amounted to 4.73%.

Regarding `O=c1cc(NCCCNC(c2ccccc2)c2ccc(Cl)c(Cl)c2)[nH]c2ccccc12` (centres undefined), the inhibition is -1.47%.

For `COCC(=O)Nc1nc2ccccc2[nH]1`, the inhibition stood at 2.67%.

Take `O=C(COc1ccccc1Cc1ccccc1)Nc1cc(Cl)ccc1-n1cncn1`: the inhibition turned out to be 4.62%.

Turning to `CCOc1cc(NCCSCc2nc[nH]c2C)nc2ccccc12`, the inhibition is -0.61%.

Take `CCOc1ccc2c(=NN=Cc3ccccc3F)cc(C)[nH]c2c1`: the inhibition was determined as 1.33%.
